Measurements reported in PubChem BioAssay.
Calls of active or inactive are those of the source. Unless noted, how the calls were made is not given here.

Assays:
[1] = compound effects on lung adenocarcinoma cell viability – A549, calcein-AM fluorescence, 48 h, basal, profiling panel (AID 1162); conditions: higher = more signal; further: test concentration not given here
[2] = compound effects on differentiated 3T3-L1 adipocyte viability – cell-based, 3T3-L1 adipocytes, calcein-AM fluorescence, 48 h, basal, profiling panel (AID 1163); conditions: 3T3-L1 adipocytes viability, higher = more signal; further: test concentration not given here
[3] = compound effects on hepatocellular carcinoma cell viability – HepG2, calcein-AM fluorescence, 48 h, basal, profiling panel (AID 1164); conditions: higher = more signal; further: test concentration not given here
[4] = compound effects on multiple myeloma cell viability – MM1S, calcein-AM fluorescence, 48 h, basal, profiling panel (AID 1165); conditions: higher = more signal; further: test concentration not given here
[5] = calcein-AM signal in unstimulated myeloma cells – cell-based, calcein-AM fluorescence, 48 h, PK04 Diversity Set, profiling panel (AID 1166); conditions: RPMI8226 myeloma viability, higher = more signal;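 further: cells grown under basal conditions without added stimulus; test concentration not given here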
[6] = JC-1 mitochondrial signal, unstimulated HepG2 cells – cell-based, JC-1 fluorescence, 24 h, 100 nL compound, profiling panel (AID 1167); conditions: HepG2 mitochondrial potential, higher = more signal; further: test concentration not given here
[7] = JC-1 mitochondrial signal, unstimulated adipocytes – cell-based, JC-1 fluorescence, 3T3-L1 adipocytes, 24 h, 100 nL compound, profiling panel (AID 1168); conditions: JC-1 mitochondrial fluorescence, higher = more signal, called active from +8 up or from −8 down; further: test concentration not given here
[8] = JC-1 mitochondrial signal, unstimulated myeloma cells – cell-based, JC-1 fluorescence, RPMI8226, 24 h, 100 nL compound, profiling panel (AID 1169); conditions: JC-1 mitochondrial potential fluorescence, higher = more signal; further: test concentration not given here
[9] = JC-1 mitochondrial signal, unstimulated MM1S myeloma – cell-based, JC-1 fluorescence, 24 h, 100 nL compound, profiling panel (AID 1170); conditions: MM1S mitochondrial potential, higher = more signal; further: test concentration not given here
[10] = resazurin metabolic signal in A549 cells – cell-based, resazurin fluorescence, 24 h, PK04 Diversity Set, profiling panel (AID 1171); conditions: A549 viability, higher = more signal, called active from +8 up or from −8 down; further: test concentration not given here
[11] = resazurin metabolic signal in HepG2 cells – cell-based, resazurin fluorescence, 24 h, PK04 Diversity Set, profiling panel (AID 1172); conditions: HepG2 viability, higher = more signal; further: test concentration not given here
[12] = budding yeast growth changes without added modifier – OD600, strain BY4716, 24 h, basal condition, primary screen (AID 1173); conditions: S. cerevisiae BY4716 growth, OD600, 24 h; higher = more signal, called active from +8 up or from −8 down
[13] = viability profiling in MM1S myeloma cells – cell-based, resazurin fluorescence, basal, 24 h, PK04 Diversity Set, profiling panel (AID 1174); conditions: higher = more signal, called active from +8 up or from −8 down; further: test concentration not given here
[14] = molecular target: Dihydroorotate dehydrogenase (quinone), mitochondrial (Plasmodium falciparum (isolate 3D7)) (UniProt Q08210); experiment: inhibition of P. falciparum DHODH – biochemical, C-terminal His tag, absorbance 600 nm, primary screen (AID 1175); conditions: PfDHODH enzyme, DCIP absorbance 600 nm; higher = more signal, called active from +8 up or from −8 down;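 further: recombinant parasite enzyme with a five histidine tag at its C terminus; test concentration not given here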
Dihydroorotate dehydrogenase (quinone), mitochondrial (Plasmodium falciparum (isolate 3D7)), sequence (Q08210 whole entry, looked up): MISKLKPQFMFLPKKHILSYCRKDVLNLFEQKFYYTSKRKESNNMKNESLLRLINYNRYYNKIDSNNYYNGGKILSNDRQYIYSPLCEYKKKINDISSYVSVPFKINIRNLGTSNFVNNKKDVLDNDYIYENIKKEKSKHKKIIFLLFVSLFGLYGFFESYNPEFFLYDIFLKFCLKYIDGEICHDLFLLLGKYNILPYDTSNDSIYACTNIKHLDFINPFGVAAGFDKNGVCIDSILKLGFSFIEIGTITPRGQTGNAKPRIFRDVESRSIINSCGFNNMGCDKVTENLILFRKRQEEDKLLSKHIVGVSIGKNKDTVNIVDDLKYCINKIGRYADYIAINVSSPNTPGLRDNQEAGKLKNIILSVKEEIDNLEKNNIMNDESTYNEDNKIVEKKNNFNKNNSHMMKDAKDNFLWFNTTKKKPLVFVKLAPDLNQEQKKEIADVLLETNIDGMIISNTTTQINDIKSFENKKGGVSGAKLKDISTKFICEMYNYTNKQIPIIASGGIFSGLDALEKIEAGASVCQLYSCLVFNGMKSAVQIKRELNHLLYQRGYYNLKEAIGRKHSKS

[15] = inhibition of PAO1 biofilm formation – strain PAO1, LB-PBS medium, absorbance 600 nm, primary screen (AID 1176); further: test concentration not given here; conditions: P. aeruginosa PAO1 growth/biofilm, A600, 12 h; higher = more signal
[16] = growth modulation of vineyard yeast isolate – strain RM11-1a, OD600, basal, 24 h, primary screen (AID 1177);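 further: cultures grown under basal conditions with no added stressor; test concentration not given here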; conditions: S. cerevisiae RM11-1a growth, OD600, 24 h; higher = more signal, called active from +8 up or from −8 down
[17] = growth of efflux-deficient E. coli DRC39 – strain DRC39, OD650, 24 h, E. coli filamentation inducers, primary screen (AID 1178);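 further: growth measured as culture turbidity by optical density at 650 nm; test concentration not given here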; conditions: E. coli DRC39 acrAB, higher = more signal, called active from +8 up or from −8 down
[18] = growth of efflux-deficient E. coli DRC39 – strain DRC39, OD650, 48 h, E. coli filamentation inducers, primary screen (AID 1179);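 further: screen aims at cell division blockers that make cells filament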; conditions: E. coli DRC39 delta-acrAB growth, higher = more signal, called active from +8 up or from −8 down
[19] = viability profiling in RPMI8226 myeloma cells – cell-based, resazurin fluorescence, basal, 24 h, PK04 Diversity Set, profiling panel (AID 1180); conditions: higher = more signal;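 further: RPMI8826 multiple myeloma cell line at 5000 cells per well; test concentration not given here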
[20] = molecular target: E3 ubiquitin-protein ligase XIAP (Homo sapiens) (UniProt P98170); experiment: small molecules binding XIAP protein – biophysical, small-molecule microarray, fluorescence 635 nm, primary screen (AID 1181); conditions: higher = more signal;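 further: score merges 667 nm emission and signal to noise over triplicate slides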
E3 ubiquitin-protein ligase XIAP (Homo sapiens), sequence (P98170 whole entry, looked up): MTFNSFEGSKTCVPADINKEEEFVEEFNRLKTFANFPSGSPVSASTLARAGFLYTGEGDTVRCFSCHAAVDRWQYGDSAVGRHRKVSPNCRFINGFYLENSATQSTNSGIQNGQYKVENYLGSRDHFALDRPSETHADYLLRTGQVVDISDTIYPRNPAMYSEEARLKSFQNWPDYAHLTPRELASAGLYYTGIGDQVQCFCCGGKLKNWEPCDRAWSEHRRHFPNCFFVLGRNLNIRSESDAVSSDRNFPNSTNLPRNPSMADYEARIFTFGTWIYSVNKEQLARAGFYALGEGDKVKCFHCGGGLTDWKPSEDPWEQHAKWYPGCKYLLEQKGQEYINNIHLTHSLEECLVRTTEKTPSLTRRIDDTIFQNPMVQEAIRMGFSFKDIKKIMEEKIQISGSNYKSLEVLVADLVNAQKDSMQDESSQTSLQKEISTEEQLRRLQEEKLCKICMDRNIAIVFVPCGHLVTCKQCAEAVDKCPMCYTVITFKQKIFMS

SMILES	z-score [1]	z-score [2]	z-score [3]	z-score [4]	z-score [5]	z-score [6]	z-score [7]	z-score [8]	z-score [9]	z-score [10]	z-score [11]	z-score [12]	z-score [13]	composite z-score [14]	z-score [15]	z-score [16]	z-score [17]	z-score [18]	z-score [19]	composite z-score [20]
COCCOC(=O)N1C(=O)[C@@]2(c3cc(C#Cc4ccc(OC)cc4)ccc31)[C@H](c1ccccc1OCCO)N1[C@H](c3ccccc3)[C@H](c3ccccc3)OC(=O)[C@H]1[C@@H]2C(=O)N1CCCCCCC1	0.161	1.62	1.19	-0.248	-0.584	0.591	3.46 (inactive)	-0.686	-1.16	0.375 (inactive)	0.457	1.29 (inactive)	0.0229 (inactive)	-1.26 (inactive)	3.49 (inactive)	1.84 (inactive)	-0.398 (inactive)	0.118 (inactive)	0.504	0.223
CCCCCCc1nc(-c2cc(C)c(OC)c(C)c2)c(C)c2c1[Si](C(C)C)(C(C)C)OC2	-0.499	1.66	-0.289	-2.84	-1.44	0.797	0.354 (inactive)	-0.18	-1.6	0.197 (inactive)	-0.52	-0.214 (inactive)	0.899 (inactive)	-2.86 (inactive)	0.374 (inactive)	-0.199 (inactive)	0.326 (inactive)	-0.461 (inactive)	0.736	-0.0994
O=C(NCC(F)(F)F)[C@@H]1c2ccccc2C(=O)N(Cc2ccccc2C(F)(F)F)[C@H]1c1ccc(CO)cc1	0.215	-0.484	0.0606	0.0756	-0.328	0.277	-1.07 (inactive)	0.0161	-0.894	0.456 (inactive)	-0.0877	0.0223 (inactive)	-0.474 (inactive)	-0.184 (inactive)	0.292 (inactive)	-0.246 (inactive)	-0.308 (inactive)	0.263 (inactive)	-0.853	-0.184
CC1=C[C@@]2(CO)C(=O)[C@]3(CO3)[C@@H]1[C@H]1[C@]2(C)C=C(CO)C(=O)[C@]12CO2	0.23	0.263	-0.164	-3.33	-0.753	-0.38	-0.311 (inactive)	0.249	-2.11	0.474 (inactive)	0.693	-2.6 (inactive)	-0.54 (inactive)	-2.12 (inactive)	-0.614 (inactive)	-0.813 (inactive)	0.477 (inactive)	0.655 (inactive)	0.483	-0.227
Cc1ccc(S[C@]2(C(=O)NCC(F)(F)F)CC(=O)N(C3CCCCC3)[C@@H]2c2ccc(CO)cc2I)cc1	0.335	0.66	0.133	-2.65	-1.91	-0.807	-0.482 (inactive)	-0.445	0.176	0.741 (inactive)	0.04	0.108 (inactive)	0.384 (inactive)	0.0443 (inactive)	0.201 (inactive)	-0.531 (inactive)	-0.0243 (inactive)	-0.223 (inactive)	-0.128	-0.12
COC(=O)[C@@]1(Cc2ccc(F)cc2)[C@H]2c3cc(C(=O)N4CCCC4)n(CCN4CNCC4=O)c3C[C@H]2CN1C(=O)c1ccccc1	-0.0823	1.32	-0.403	-0.0244	-1.67	2.44	-0.933 (inactive)	-0.452	-1.23	0.415 (inactive)	0.424	1.39 (inactive)	-0.758 (inactive)	-0.421 (inactive)	0.976 (inactive)	0.76 (inactive)	0.264 (inactive)	-1.03 (inactive)	-0.628	0.253
COC(=O)c1nc2oc1CC[C@@H](CO)NC(=O)N(C)Cc1cnnn1C[C@H](Cc1ccccc1)NC2=O	0.0656	-0.65	0.537	1.01	0.529	0.912	1.25 (inactive)	-0.912	-0.511	0.634 (inactive)	0.841	-1.07 (inactive)	1.09 (inactive)	-0.288 (inactive)	0.383 (inactive)	0.477 (inactive)	0.218 (inactive)	1.12 (inactive)	1.47	-0.148
COC(=O)[C@@]1(Cc2ccc(OC)cc2)[C@H]2c3cc(C(=O)N(C)C)n(C[C@H](O)CO)c3C[C@H]2CN1C(=O)c1ccccc1	-0.93	-0.503	-0.285	-1.99	-1.79	0.906	-0.871 (inactive)	-0.847	-1.03	-0.816 (inactive)	-1.17	1.02 (inactive)	-2.31 (inactive)	-0.791 (inactive)	2.01 (inactive)	0.166 (inactive)	-1.46 (inactive)	-1.11 (inactive)	-1.95	0.441
COc1ccc([Si](C)(C)[C@H]2[C@H](CCO)O[C@@]3(C(=O)N(Cc4cccc(N5C(=O)COc6ccccc65)c4)c4ccccc43)[C@@H]2C)cc1	-0.533	0.167	-4.12	-2.21	-3.93	0.0559	1.93 (inactive)	-1.05	-1.5	-2.14 (inactive)	-2.46	0.422 (inactive)	-3.44 (inactive)	0.858 (inactive)	2.44 (inactive)	4.14 (inactive)	2.23 (inactive)	1.92 (inactive)	-4.91	-0.132
O=C1O[C@@H](c2ccccc2)[C@@H](c2ccccc2)N2[C@@H](c3ccc(O)cc3)[C@]3(C(=O)Nc4ccc(C#CC5=CCCCC5)cc43)[C@@H](C(=O)NC[C@H](O)c3ccccc3)[C@H]12	0.0793	0.294	-1.86	-3.33	-4.54	-2.26	1.33 (inactive)	-1.06	-1.1	-1.49 (inactive)	-0.705	-0.593 (inactive)	-3.09 (inactive)	-0.609 (inactive)	1.6 (inactive)	2.43 (inactive)	0.0087 (inactive)	0.939 (inactive)	-6.69	-0.0397
CCOC(=O)C[C@H]1[C@H](OC(=O)c2ccccc2-c2ccccc2)[C@@H](NC(=O)C2CCCCC2)c2cc(OCCCO)ccc2N1C(=O)Cc1ccc(OC)cc1	0.544	0.744	0.43	-0.524	-0.593	0.908	-0.388 (inactive)	-0.285	-0.663	0.361 (inactive)	-0.18	0.0422 (inactive)	-0.257 (inactive)	0.0563 (inactive)	0.0238 (inactive)	-0.508 (inactive)	-0.506 (inactive)	-0.657 (inactive)	-0.466	-0.159
COC(=O)[C@@]1(Cc2ccc(F)cc2)[C@H]2c3cc(C(=O)N4CCCC4)n(CCc4ccc(O)c(O)c4)c3C[C@H]2CN1C(=O)c1ccccc1	0.863	-0.0428	0.609	-3.48	-4.2	0.54	-0.461 (inactive)	-0.788	-1.59	0.0195 (inactive)	-1.48	1.78 (inactive)	-1.07 (inactive)	-0.0926 (inactive)	1.78 (inactive)	1.78 (inactive)	-0.265 (inactive)	-0.177 (inactive)	-0.795	0.32
O=C1O[C@H](c2ccccc2)[C@H](c2ccccc2)N2[C@H]1[C@@H](C(=O)Nc1nc3ccccc3s1)[C@]1(C(=O)Nc3ccc(C#CCCO)cc31)[C@H]2c1ccc(O)cc1	0.695	0.215	-0.257	-2.26	-3.96	-3.86	-0.525 (inactive)	-1.25	-1.48	0.679 (inactive)	0.506	0.14 (inactive)	0.157 (inactive)	-0.253 (inactive)	1.04 (inactive)	0.604 (inactive)	0.266 (inactive)	0.145 (inactive)	-2.4	1.01
COCCOC(=O)N1C(=O)[C@@]2(c3ccccc31)[C@H](C(=O)N1CCN(c3ncccn3)CC1)[C@H]1C(=O)O[C@H](c3ccccc3)[C@H](c3ccccc3)N1[C@@H]2c1ccc(O)cc1	-0.337	0.176	0.102	-1.41	-0.441	0.745	-0.107 (inactive)	0.263	0.0963	1.19 (inactive)	-0.0067	0.056 (inactive)	0.439 (inactive)	-0.437 (inactive)	1.81 (inactive)	0.953 (inactive)	-0.612 (inactive)	0.075 (inactive)	0.434	-0.222
CCOC(=O)C1=CC[C@@H](c2cccc(Cl)c2)N(S(=O)(=O)c2ccc(C)cc2)C1	-0.236	0.472	0.46	-1.14	-0.789	0.584	1.34 (inactive)	-0.043	-0.51	-0.617 (inactive)	-0.36	0.255 (inactive)	-0.347 (inactive)	-1.54 (inactive)	-0.405 (inactive)	-0.188 (inactive)	0.242 (inactive)	1.2 (inactive)	-0.277	-0.149
COC(=O)c1c(CC[C@@H](CO)NC(=O)N[C@H](Cn2cc(C3(O)CCCCC3)nn2)C(C)C)oc(C(C)=O)c1C(=O)OC	-0.233	1.36	-0.134	-0.722	0.0074	0.74	0.595 (inactive)	0.355	-0.202	-1.06 (inactive)	-0.752	-3.03 (inactive)	0.679 (inactive)	-4.51 (inactive)	-0.24 (inactive)	-0.834 (inactive)	1.4 (inactive)	0.669 (inactive)	0.0252	-0.102
